Reference: PubChem BioAssay (NCI)
The panel holds about 83,000 compounds, 20% with a hit somewhere; the sample as a whole holds those more often.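 48-hour exposure, single concentration, 96-well plates; percent growth endpoint where 0 means no net growth. Active: below 10.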 A number with no mark means an inactive call. Active and inactive are the calls of the source.

Experiments:
Assay in all cases: NCI-60 one-dose screen, 48 h (100 = growth as untreated, 0 = no growth, -100 = all killed)
SR leukemia = conditions: 10 µM unless noted
RPMI-8226 leukemia = conditions: 10 µM
OVCAR-8 ovarian = conditions: 10 µM unless noted
OVCAR-5 ovarian = conditions: 10 µM unless noted
OVCAR-4 ovarian = conditions: 10 µM unless noted
IGROV1 ovarian = conditions: 10 µM unless noted
OVCAR-3 ovarian = conditions: 10 µM unless noted
HS 578T breast = conditions: 10 µM unless noted
NCI/ADR-RES ovarian = conditions: 10 µM unless noted
T-47D breast = conditions: 10 µM
BT-549 breast = conditions: 10 µM unless noted
MDA-MB-435 melanoma = conditions: 10 µM unless noted
SW-620 colon = conditions: 10 µM unless noted
MCF7 breast = conditions: 10 µM unless noted
HCT-116 colon = conditions: 10 µM unless noted
HCC-2998 colon = conditions: 10 µM unless noted
SK-OV-3 ovarian = conditions: 10 µM
KM12 colon = conditions: 10 µM unless noted

SMILES	growth (SR leukemia)	growth (RPMI-8226 leukemia)	growth (OVCAR-8 ovarian)	growth (OVCAR-5 ovarian)	growth (OVCAR-4 ovarian)	growth (IGROV1 ovarian)	growth (OVCAR-3 ovarian)	growth (HS 578T breast)	growth (NCI/ADR-RES ovarian) [%]	growth (T-47D breast)	growth (BT-549 breast)	growth (MDA-MB-435 melanoma)	growth (SW-620 colon)	growth (MCF7 breast)	growth (HCT-116 colon)	growth (HCC-2998 colon)	growth (SK-OV-3 ovarian) [%]	growth (KM12 colon)
CCN1CCN(c2nc3ccccc3c3c(=O)c4cc(F)ccc4sc23)CC1	0.85% (active)	65.5%	71%	79.8%	63%	57%	71%	62.1%	78.3	65.1%	85.7%	10.2%	37.2%	65.1%	54.8%	64.9%		
Cc1cc(Cl)c2c(Cl)ccc(Cl)c2n1	91.9%	107%	103%	101%	128%	111%	105%	119%		103%	100%	102%	114%	99.3%	100%	116%	97.7	108%
FC(F)(F)c1cc(CNc2nc(Cl)ncc2Br)cc(C(F)(F)F)c1	38.2%	70.9%	91.5%	96.6%	98.5%	75%	85.6%	54.5%		82.1%	90%	45.9%	103%	93.3%	96.1%	97.8%	81.1	71.2%
Cc1ccc(S(=O)(=O)N2C/C(=C\c3cc(F)cc(F)c3)C(=O)/C(=C/c3cc(F)cc(F)c3)C2)cc1	3.56% (active)	-15.1% (active)	-29% (active)	-30.6% (active)	-31.4% (active)	-58.6% (active)	-82.9% (active)	11.3%		-0.238% (active)	-16.9% (active)	-76.6% (active)	-47% (active)	-75.4% (active)	-93.9% (active)	-82.6% (active)	14.9	-30.6% (active)
CCOC(=O)c1[nH]c2cc(Cl)ccc2c1[C@@H](C(=O)NC(C)(C)C)N(CC)C(=O)CCCCC#Cc1cccc2c1CN(C1CCC(=O)NC1=O)C2=O (some centres not stated)	12.7%	7.28% (active)	10.9%	39.6%	13.2%	8.84% (active)	8.96% (active)	-12.6% (active)	16.8		3.98% (active)	18.1%	22.2%	12.5%	24.6%	6.54% (active)		
COc1cc2nc(SCc3cc(OC)c(OC)c(OC)c3)n(-c3ccccc3OC)c(=O)c2cc1OC	23.8%	71.2%	84.6%	89%	83.1%	83.1%	48.2%	60.8%		88.6%	87.5%	0.0693% (active)	76.4%	77%	88%	94.6%	98.2	54.1%
O=C(N/N=C/c1ccc2c(c1)OCO2)c1cnn2c1NC(c1ccccc1)C2 (configuration not stated)	31.6%	76.4%	66.8%	78.1%	48.9%	51.5%	25.2%	32.5%	55.6		60.6%	3.07% (active)	43.6%	33%	25.1%	45.3%		
COc1ccc(Nc2[nH]n(C3=Nc4ccccc4Sc4ccccc43)c(=O)c2C#N)cc1	70.8%	37%	40.2%	102%	47.5%	55.1%	52.4%		45.2	17.9%	52.8%			30.7%	30.6%	40.8%	53.5	43.8%
COc1ccc(OC)c(C2C(C#N)=C(N)Oc3cc(O)ccc32)c1 (configuration not stated)	80%	84.5%	100%	97%	101%	105%	111%	94%		86.7%	94.1%	83.4%	101%	99.3%	96.3%	109%	97.2	94%
Clc1ccc(Nc2ccnc(N3CCN(c4ccnc5cc(Cl)ccc45)CC3)n2)cc1	37.2%	34.5%	61.4%	70.6%	41.9%	-4.05% (active)	35.5%	49.1%		15.2%	52.2%	13.3%		17.5%	13.5%	64.7%	62.5	36.8%
O=C(C[Si](CC(=O)c1cccc(C(F)(F)F)c1)CC(=O)c1cccc(C(F)(F)F)c1)c1cccc(C(F)(F)F)c1	5.27% (active)	4.44% (active)	90.9%	91.4%	88.3%	48.3%	37.8%		78.4	98.7%	87.2%	26%	35%	86.3%	23.5%	83.6%	98.3	
O=[N+]([O-])c1ccc2nc(N/N=C/c3ccc(O)cc3)sc2c1	18.2%	28.3%	59.9%	113%	56%	46.6%	51.3%	83.5%		35.1%	28.6%	47.7%	63.7%	57.9%	23.3%		82.4	33.4%
COc1ccc(/C=C2\CN(Cc3cn(CCCNc4ccnc5cc(Cl)ccc45)nn3)C/C(=C\c3ccc(OC)c(OC)c3)C2=O)cc1OC	-11.8% (active)	-35.5% (active)	6.8% (active)	2.05% (active)	21.3%	31.7%	12.7%	34%		49.5%	-56.1% (active)	-28.9% (active)	-16.7% (active)	36.9%	-64.6% (active)	-87% (active)	36.5	-64% (active)
COc1ccc(-c2nc3sccn3c2/C=C/C(=O)c2cc(OC)c(OC)c(OC)c2)cc1OC	14.6%	10.9%	25.6%	79.1%	21.9%	34.1%	2.79% (active)	3.84% (active)		4.81% (active)	0.662% (active)	-30.5% (active)	10.2%	4.93% (active)	7.36% (active)	40.3%	26.3	-15.2% (active)
Cc1nc(-c2ccccc2)cc2c(O)c(C(=O)N/N=C/Cc3ccccc3)[nH]c(=O)c12	46.1%	103%	103%	101%	110%	113%	116%	112%		104%	105%	118%	107%	98.5%	101%	95.4%	108	115%
CC(C)NCC(O)COc1ccc(CCOCC2CC2)cc1 (configuration not stated)	78.3%	99.1%	93%	107%	82.5%	113%	112%	109%		103%	116%	103%	102%		106%		113	113%
COc1cccc(C2CC(=O)Nc3cc4c(cc32)OCO4)c1OC (configuration not stated)	86.2%	79.2%	98.6%	98.8%	95%	93.4%	99.7%	93.1%		87.5%	101%	97%	105%	94.8%	93.6%		102	91.6%
O=[N+]([O-])c1ccc(C=C2C(Cl)=C(Cl)C(Cl)=C2Cl)cc1	-1.36% (active)	11.4%	22.4%	112%	54.5%		-17% (active)	-13.4% (active)		47.8%	97.7%	76.1%	-59.9% (active)	34.8%	-11% (active)		115	73.7%
COC(=O)c1cc(-c2ccc(C)cc2)n(C(=O)CSc2nc3sc(C(N)=O)c(C)c3c(=O)n2Cc2ccccc2)n1	86.9%	94.4%	104%	110%	100%		106%	107%		95.1%	96.1%	104%	105%	90.2%	92%	108%	96.8	100%
